The list is not random: actives were taken first. Their share in the collection is about 19%.
IL-1B inflam inh: blocks inflammasome-driven IL-1 beta release; THP-1 LPS/ATP IL-1B secretion, AlphaLISA, 16 h; stronger effect = lower value; activity change, % at 57.5 µM; hit rate 4.7% among 360,000; AID 743279; in the data active means activity change below about -50%; inconclusive means mostly about -30% to -49%
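Secreted IL-1B measured by AlphaLISA bead assay after 16 h compound exposure of THP-1 cells; compounds (final up to 57.5 uM) added 1 h before LPS (250 ng/mL) and ATP (1.25 mM) stimulation; lower signal means less secretion.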
TDP1 cell noCPT: qHTS for Inhibitors of human tyrosyl-DNA phosphodiesterase 1 (TDP1): qHTS in cells in absence of CPT | DT40 Tdp1-/- hTDP1 cells, no CPT, ATP luminescence, 48 h | Potency, µM (series often up to 46.2 µM), without a hit: top-dose activity change, negative = growth inhibition, actives largely listed as inhibitors | hit rate 15% among 420,000; further: potency means the concentration at half of the fitted maximal effect; nearly all actives have a fitted effect of over 55% in size
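Luminescent ATP content (CellTiter-Glo) served as the growth readout. Knockout chicken DT40 cells expressing human TDP1 were exposed to compounds without camptothecin for a minimum 48 hr at 37 °C.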
HT1080NT lethal: kills 2HG-producing HT-1080-NT fibrosarcoma cells; Potency, µM (series often up to 46.1 µM), for inactives: at the highest dose activity, negative = less viability, actives largely listed as cytotoxic; hit rate 1.6% among 360,000; HT-1080-NT fibrosarcoma viability, CellTiter-Glo ATP luminescence, 48 h; AID 686970;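 further: NT is the 2HG producing partner of a matched IDH1 knockdown line; potency means the concentration at half of the fitted maximal effect; 0% = DMSO-treated cells and -100% = media-only wells without cells; nearly all actives have a fitted effect of over 55% in size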
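Fibrosarcoma NT cells, 750 per well in 5% FBS RPMI, were exposed to compound for 48 hours. Viability: CellTiter-Glo luminescence.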
ELG1 repair inh: blocks ELG1-dependent DNA repair in HEK293T cells; Potency, µM (top dose mostly 46.1 µM), for the others: top-dose activity change, negative = inhibition, most hits filed as inhibitors; AID 504467; HEK293T ELG1-luciferase reporter, luminescence, 16 h; DNA damage induced by 5-fluorouridine; hit rate 2.3% among 330,000; further: potency means the concentration at half of the fitted maximal effect; nearly all actives have a fitted effect of over 55% in size
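In this reporter screen, reduction of luminescence relative to DMSO vehicle indicated activity. Compounds and 5-fluorouridine were added together to 2,000 cells per well, incubated for 16 hr at 37 °C, then developed with ONE-Glo.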
HT1080 IDH1KD tx: kills HT-1080 cells with IDH1 knockdown | HT-1080 IDH1 knockdown viability, ATP luminescence, 48 h | Potency, µM (highest dose often 46.1 µM), for inactives: at the top dose activity, negative = toxicity, most hits filed as cytotoxic | hit rate 2% among 360,000 | AID 686971;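 further: potency means the concentration at half of the fitted maximal effect; 0% = DMSO wells and -100% = cell-free medium wells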
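Using the IDH1-knockdown HT-1080 line run in the same batch and compound series as the NT line, viability after 48 h at 37 °C was determined by CellTiter-Glo luminescence and expressed as % activity.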
TDP1 cell CPT: DT40-hTDP1 cell growth loss with CPT. chicken DT40 Tdp1-/-;hTDP1 cells + 20 nM CPT, ATP luminescence, 48 h. Potency, µM (titrated, usually from 46.2 µM), without a hit: at the highest dose activity change, negative = growth inhibition, usual class: inhibitors. hit rate 12% among 420,000; further: potency means the concentration at half of the fitted maximal effect; nearly all actives have a fitted effect of over 55% in size
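Chicken DT40 Tdp1-/- cells complemented with human TDP1, 400 cells/well, exposed to compounds plus 20 nM camptothecin for at least 48 h at 37 C; viability read as ATP content by CellTiter-Glo luminescence.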
Numbers without * were called inactive; [ ] = another dose, or the depositor's remark. Unless noted, the call rests on the fitted dose curve; in most records, active means well fitted curve in the direction sought with a large enough effect; inconclusive means small, poorly fitted or top-dose-only effect, or another doubt; inactive means no such curve, though single readings can be large; an effect the other way counts as inactive or inconclusive. Unless noted, on the % scale 0 is the no-effect control and ±100 the full control effect.

COc1ccc(NC(=O)c2ccc(-c3ccc(-c4noc(C)n4)cc3C)cc2)cc1OCCN(C)C was read as TDP1 cell noCPT 2.6µM* and TDP1 cell CPT 5.2µM*.
`CC(C)(C)CC(C)(C)c1ccc(OCCO)cc1` gave TDP1 cell noCPT 11µM* and TDP1 cell CPT 8.4µM*.
Screening CCCCNCCCOc1cc(Cl)ccc1Cl returned IL-1B inflam inh inconclusive, TDP1 cell noCPT inconclusive, HT1080NT lethal inconclusive, ELG1 repair inh inconclusive, HT1080 IDH1KD tx -24% and TDP1 cell CPT inconclusive.
Screening C=CCONC(=O)c1cc(OCC(F)(F)F)ccc1OCC(F)(F)F returned IL-1B inflam inh -9, TDP1 cell noCPT -4%, HT1080NT lethal 9%, ELG1 repair inh inconclusive, HT1080 IDH1KD tx 7% and TDP1 cell CPT 6%.
For OC(c1ccc(Cl)c(Cl)c1)c1ncc(-c2ccccc2Cl)[nH]1 (stereo not given) the results were IL-1B inflam inh 0, TDP1 cell noCPT inconclusive, HT1080NT lethal inconclusive, HT1080 IDH1KD tx inconclusive and TDP1 cell CPT inconclusive.
For CCOc1ccc(Cc2c(Cl)nc(SC)nc2N(C)C)cc1 the results were IL-1B inflam inh 0, TDP1 cell noCPT 16µM*, HT1080NT lethal inconclusive, ELG1 repair inh -23%, HT1080 IDH1KD tx inconclusive and TDP1 cell CPT 18µM*.
CCN(CC)CCOC(=O)c1ccc(NC(=O)C2(c3ccccc3)CCCC2)cc1 was read as IL-1B inflam inh -16, TDP1 cell noCPT inconclusive, HT1080NT lethal -23%, ELG1 repair inh 0%, HT1080 IDH1KD tx -15% and TDP1 cell CPT inconclusive.
For COc1ccc(NS(=O)(=O)c2cccc(C(=O)NNC(=O)c3cc(S(N)(=O)=O)ccc3OC)c2)cc1 the results were IL-1B inflam inh 25, TDP1 cell noCPT -1%, HT1080NT lethal -6%, ELG1 repair inh 7%, HT1080 IDH1KD tx 1% and TDP1 cell CPT 16%.
Cc1ccccc1NC(=O)C(=O)NCC1(c2ccccc2)CCCC1 was read as TDP1 cell noCPT 16µM* and TDP1 cell CPT inconclusive.
`CCCCc1ccc(S(=O)(=O)N2CCN(C(=O)c3ccco3)CC2)cc1` gave IL-1B inflam inh inconclusive, TDP1 cell noCPT 8.2µM*, HT1080NT lethal 0%, ELG1 repair inh -3%, HT1080 IDH1KD tx -4% and TDP1 cell CPT inconclusive.
Screening Cc1nc(SCC(=O)NC(C)c2ccccc2)c2oc3ccccc3c2n1 (stereo not given) returned IL-1B inflam inh 0, TDP1 cell noCPT 21µM*, HT1080NT lethal 11%, ELG1 repair inh 0%, HT1080 IDH1KD tx 11% and TDP1 cell CPT 16µM*.
`CN1/C(=C\C(=O)c2cncc(Br)c2)C(C)(C)c2ccccc21` gave IL-1B inflam inh -51*, TDP1 cell noCPT 2.6µM*, HT1080NT lethal -13%, ELG1 repair inh 16µM*, HT1080 IDH1KD tx -20% and TDP1 cell CPT 3.7µM*.
For COc1ccc(C2=NO[C@@H]3C(=O)N(c4ccc(C)cc4C)C(=O)[C@H]23)cc1OC the results were IL-1B inflam inh -12, TDP1 cell noCPT inconclusive, HT1080NT lethal 5%, ELG1 repair inh 2%, HT1080 IDH1KD tx 6% and TDP1 cell CPT 26µM*.
Screening CC(=O)N1CCCc2cc(S(=O)(=O)N3CCC(C(=O)N(Cc4ccccc4)C(C)C)CC3)ccc21 returned TDP1 cell noCPT inconclusive and TDP1 cell CPT 23µM*.
`O=C(/C=C/[C@H]1O[C@@H](n2cnc3c(NC(=O)c4ccccc4)ncnc32)[C@H](O)[C@@H]1O)NCc1cccs1` gave IL-1B inflam inh -4, TDP1 cell noCPT -13%, HT1080NT lethal 24%, HT1080 IDH1KD tx 10% and TDP1 cell CPT -28%.
Screening CCOc1ccccc1/C=N/Nc1ccccc1[N+](=O)[O-] returned IL-1B inflam inh -24, TDP1 cell noCPT -24%, HT1080NT lethal -3%, ELG1 repair inh inconclusive, HT1080 IDH1KD tx -3% and TDP1 cell CPT 1%.
`CCc1nc2c(OCc3ccccc3C)cccn2c1N(C)C(=O)C1CC1` gave IL-1B inflam inh -1, TDP1 cell noCPT 23µM*, HT1080NT lethal inconclusive, HT1080 IDH1KD tx 7% and TDP1 cell CPT inconclusive.
For Cc1cccc(OCCNC(=O)CCNS(=O)(=O)c2ccc3ccccc3c2)c1 the results were IL-1B inflam inh -14, TDP1 cell noCPT -29%, HT1080NT lethal 7%, ELG1 repair inh inconclusive, HT1080 IDH1KD tx 5% and TDP1 cell CPT -27%.
`N#C/C(=C\Nc1ccc2cn[nH]c2c1)c1nc(-c2ccccc2)cs1` gave IL-1B inflam inh 15, TDP1 cell noCPT 16µM*, HT1080NT lethal inconclusive, ELG1 repair inh 15%, HT1080 IDH1KD tx inconclusive and TDP1 cell CPT inconclusive.
`CCCSc1ccc([C@H]2N[C@@](CC(C)C)(C(=O)OC)[C@H]3C(=O)N(C)C(=O)[C@@H]23)cc1` gave IL-1B inflam inh -21, TDP1 cell noCPT inconclusive, HT1080NT lethal 6%, ELG1 repair inh 17%, HT1080 IDH1KD tx 3% and TDP1 cell CPT inconclusive.
For CCOC(=O)c1[nH]c2ccc(Br)cc2c1NC(=O)CCN1CCC(C(=O)OCC)CC1 the results were IL-1B inflam inh -64*, TDP1 cell noCPT 16µM*, HT1080NT lethal -22%, ELG1 repair inh inconclusive, HT1080 IDH1KD tx -16% and TDP1 cell CPT 21µM*.
Screening CCc1sc(C(=O)Nc2cccc(-n3cnnn3)c2)cc1C returned IL-1B inflam inh inconclusive, TDP1 cell noCPT inconclusive, HT1080NT lethal -1%[9.24 µM], ELG1 repair inh -11%, HT1080 IDH1KD tx -2% and TDP1 cell CPT inconclusive.
Screening CN(C)S(=O)(=O)c1cccc(NC(=O)c2cccc(NS(=O)(=O)c3ccccc3)c2)c1 returned IL-1B inflam inh -60*, TDP1 cell noCPT inconclusive, HT1080NT lethal inconclusive, ELG1 repair inh -47%, HT1080 IDH1KD tx inconclusive and TDP1 cell CPT 21µM*.
`CCCN(CC(=O)Nc1ccccc1C)C(=O)c1ccc(N2CCOCC2)c([N+](=O)[O-])c1` gave IL-1B inflam inh -14, TDP1 cell noCPT -3%, HT1080NT lethal -5%, ELG1 repair inh 2%, HT1080 IDH1KD tx 4% and TDP1 cell CPT 3%.
CS(=O)(=O)c1nc(S(=O)(=O)c2ccc(Cl)cc2)c(NCCCN2CCCC2=O)s1 was read as IL-1B inflam inh -1, TDP1 cell noCPT 15%, HT1080NT lethal 6%, ELG1 repair inh inconclusive, HT1080 IDH1KD tx -6% and TDP1 cell CPT -1%.

Screening results as filed in PubChem BioAssay.
